Data from PubChem BioAssay.

Experiment: probe aNOTCH2 binding on compound microarray – biochemical, small-molecule microarray, 635/667 nm fluorescence, primary screen (AID 1121);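 further: score merges feature fluorescence read at 667 nm with its signal to noise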
Settings: higher = more signal

`C=CCc1cccc([C@@H]2[C@@H](C)CC[C@H]3C(=O)N4[C@H](c5cccc(CC=C)c5)[C@@H](C)CC[C@H]4C(=O)N23)c1` and `O=C(CS)NCCCCCNC(=O)[C@H]1C[C@H]2C(=O)N3CCC[C@H]3C(=O)N2[C@H]1c1ccc(O)cc1` are the same in composite z-score: -0.0304 for the first, -0.0304 for the second.

Compared with `CCCCCCc1nc(C2CC2)c(C)c2c1[Si](C(C)C)(C(C)C)OC2`, `CC(C)(C)OC(=O)CC[C@]1(C(=O)NCCN2CCOCC2)N=C(c2ccc(OCCCO)cc2)O[C@H]1c1ccccc1CN=[N+]=[N-]` is higher in composite z-score: -0.0942 for the first, -0.057 for the second.

Going from `CCOC(=O)C[C@H]1[C@H](OC(=O)c2ccccc2-c2ccccc2)[C@@H](NC(=O)c2ccc(-c3ccccc3)cc2)c2cc(OCCCO)ccc2N1C(=O)Cc1ccc(OC)cc1` to `C=CCC(OC(C)=O)[C@@H]1[C@@H](N(Cc2cc3ccccc3o2)C(=O)c2ccc(C)cc2)c2cc(OCCCO)ccc2N1C(=O)c1ccc2ccccc2n1` (stereo partly specified), the composite z-score rises from -0.0759 to -0.0037.

Going from `C=CCN1C(=O)[C@@]2(Cc3ccccc3)N=C(c3ccc(OCCCO)cc3)O[C@H]2c2ccccc21` to `N#Cc1ccc(NN2C(C(O)CCc3ccccc3)C=CC3C(=O)N(c4ccccc4)C(=O)C32)cc1` (stereo unspecified), the composite z-score falls from 0.2 to 0.0532.

Going from `C=C(C(=O)CC[C@H](OC(=O)c1ccccc1-c1ccccc1C(=O)O)c1ccc(CO)o1)C(C)C` to `Cc1ccc(S[C@]2(C(=O)NC(C)C)CC(=O)N(Cc3cc(C(F)(F)F)cc(C(F)(F)F)c3)[C@@H]2c2ccc(CO)cc2I)cc1`, the composite z-score falls from -0.0986 to -0.14.

Work on `O=[N+]([O-])c1ccc(C[n+]2ccc3ccc(O)cc3c2)o1` yielded a composite z-score of -0.0746.
